Rv3671c inh – inhibits the M. tuberculosis serine protease Rv3671c; P9WHR9; inhibition, % at 5.96 µM; 320,000 tested, 0.048% active; in the data active means inhibition above about 38%;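 further: extracellular domain of Rv3671c used as enzyme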
Target sequence (P9WHR9 whole entry, looked up, the tested form may be a part): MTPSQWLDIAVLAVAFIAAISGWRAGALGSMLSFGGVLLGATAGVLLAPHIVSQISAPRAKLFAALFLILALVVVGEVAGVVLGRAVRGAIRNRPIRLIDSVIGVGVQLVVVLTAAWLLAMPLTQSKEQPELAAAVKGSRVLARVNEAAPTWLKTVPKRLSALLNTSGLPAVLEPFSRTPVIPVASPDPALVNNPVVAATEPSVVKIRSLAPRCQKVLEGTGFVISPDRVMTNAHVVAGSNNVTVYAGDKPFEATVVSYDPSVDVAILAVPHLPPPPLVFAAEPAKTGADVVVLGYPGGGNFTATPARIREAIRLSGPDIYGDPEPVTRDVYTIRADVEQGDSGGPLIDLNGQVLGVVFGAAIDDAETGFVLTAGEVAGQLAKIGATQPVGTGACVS
PfHsp40 rescue – restores yeast growth despite PfHsp40 toxicity; S. cerevisiae expressing PfHsp40, growth rescue, ATP luminescence; growth rescue, % at 12.5 µM; 340,000 tested, 0.68% active; in the data active means growth rescue above about 28%, passing the limit was not always enough; inconclusive means no clear call, values can overlap the other calls;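 further: yeast W303a lacking pdr1 and pdr3 grown in galactose medium; growth measured after three days at 30 °C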
Mtb bLac sens – beta-lactam sensitization of Mtb H37Rv; 330,000 tested, 0.27% active; M. tuberculosis H37Rv growth with meropenem, percent inhibition; inhibition, % at 25 µM; call rule not given here;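 further: growth measured after seven days incubation then overnight dye step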
Y pestis TopoI – Y. pestis Topo-I inhibition via cleavage products | 360,000 tested, 0.064% active | Y. pestis Topo-I cleavage product accumulation, plate reader | activity, % at 10 µM; in the data active means activity above about 50%, passing the limit was not always enough; inconclusive means no clear call, values can overlap the other calls
Mtb UGM inh – blocks M. tuberculosis UGM enzyme | P9WIQ1 | purified UGM, fluorescence polarization probe displacement | inhibition, % at 10 µM | 320,000 tested, 0.06% active; in the data active means inhibition above about 10%, passing the limit was not always enough; inconclusive means no clear call, values can overlap the other calls
Target sequence (P9WIQ1 whole entry, looked up): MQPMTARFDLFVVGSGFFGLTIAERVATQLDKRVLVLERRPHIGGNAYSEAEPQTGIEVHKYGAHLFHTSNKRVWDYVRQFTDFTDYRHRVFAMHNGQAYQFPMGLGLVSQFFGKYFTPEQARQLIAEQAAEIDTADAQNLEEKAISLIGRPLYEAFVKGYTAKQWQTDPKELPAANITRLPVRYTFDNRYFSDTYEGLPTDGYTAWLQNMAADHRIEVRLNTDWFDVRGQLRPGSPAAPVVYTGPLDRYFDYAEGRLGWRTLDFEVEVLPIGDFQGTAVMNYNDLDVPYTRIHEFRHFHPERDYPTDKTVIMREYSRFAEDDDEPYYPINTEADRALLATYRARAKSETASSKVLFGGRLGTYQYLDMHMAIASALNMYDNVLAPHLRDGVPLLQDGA
FadD28 binding – M. tuberculosis FadD28 bisubstrate binding inhibition. FadD28 bisubstrate probe binding, fluorescence polarization. inhibition, % at 12.5 µM. 360,000 tested, 0.22% active. AID 588549; in the data active means inhibition above about 8.5%, passing the limit was not always enough; inconclusive means no clear call, values can overlap the other calls
Large screens that a line does not name were inactive. Compounds with a hit are over-represented: about 0.98% of the library has one in this group of screens.

COCCNC(=O)c1cn(C)c2ccc(S(=O)(=O)N3CCCC3)cc2c1=O	none
O=C(Nc1ccccc1N1CCOCC1)c1cc2c(s1)CCCCC2	PfHsp40 rescue 73
Clc1cccc(-c2cccc3nccn23)c1	none (no result: Rv3671c inh, PfHsp40 rescue, Mtb bLac sens, Mtb UGM inh)
O=C(Nc1nnc(-c2cccs2)o1)c1cccc(Oc2ccccc2)c1	PfHsp40 rescue 500.1
CCOC(=O)c1ccc(NC(=S)NNC(=O)c2cc(-c3cccnc3)nc3ccccc23)cc1	PfHsp40 rescue 154.4
COc1ccccc1-c1cnc(C(O)c2cc(C)ccc2C)[nH]1 (configuration not stated)	none (no result: Rv3671c inh, PfHsp40 rescue, Mtb bLac sens, Mtb UGM inh)
COc1cccc(-c2cnc(C(O)c3c(C)cc(C)cc3C)[nH]2)c1 (configuration not stated)	none (no result: Rv3671c inh, PfHsp40 rescue, Mtb bLac sens, Mtb UGM inh)
O=C(C1=NN(c2ccccc2)C2C(=O)N(c3ccc(Cl)cc3)C(=O)C12)c1ccccc1 (configuration not stated)	Mtb UGM inh 14.8
O=C(Oc1ccc(N(C(=O)c2ccncc2)S(=O)(=O)c2ccc(Cl)cc2)cc1)c1ccncc1	PfHsp40 rescue 421.9
CCNC(=S)NNC(=O)c1cc(-c2cccc(OCC)c2)nc2ccccc12	none
COc1ccccc1-c1csc(C(NC(C)=O)c2ccccc2)n1 (configuration not stated)	none (no result: Rv3671c inh, PfHsp40 rescue, Mtb bLac sens, Mtb UGM inh)
CCOC(=O)c1cc(-c2ccccc2)sc1NC(=O)c1ccc(OC)cc1	none (no result: PfHsp40 rescue, Y pestis TopoI, FadD28 binding)
O=C(NC(c1ccc(Cl)cc1)c1ccsc1)C1CCN(CCOc2ccc(Cl)cc2)CC1 (configuration not stated)	none (no result: Rv3671c inh, PfHsp40 rescue, Mtb bLac sens, Mtb UGM inh)
CCNC(=S)N/N=C(\C)c1ccc2ccccc2c1OC(F)F	PfHsp40 rescue 62.2
O=C(CCN1C(=O)/C(=C/c2ccco2)SC1=S)Nc1ccc(O)cc1C(=O)O	FadD28 binding 21.1 (no result: Rv3671c inh)
Cc1cc(C)nc(NC(=O)CSc2nc3ccccc3s2)n1	none
O=C1NC(=S)SC1=Cc1cc(Br)ccc1O	FadD28 binding 12 (no result: Rv3671c inh, Mtb bLac sens, Mtb UGM inh)
COc1ccc(-c2oc3c(OC)c(OC)c(OC)c(O)c3c(=O)c2OC)cc1OC	PfHsp40 rescue 71.2
Cc1ccc(C(=O)N2C(=O)C(c3ccccc3)Oc3ccccc32)cc1 (configuration not stated)	PfHsp40 rescue 110
S=C(NCCc1ccccc1)NC1CCCCCC1	PfHsp40 rescue 88
CCOCCCNC(=O)C1(O)c2cc(Br)ccc2NC(=O)N1c1ccc(CC)cc1 (configuration not stated)	none
S=C(NCCc1ccc(Cl)cc1)NC1CCCCC1	PfHsp40 rescue 200
CC(=O)c1cnc2cc(-c3ccc(C)cc3)nn2c1C	none
CCN(CC)S(=O)(=O)c1cccc(NC(=O)C(=O)c2c(-c3ccccc3)cc3ccccn23)c1	none
O=C(O)C(c1ccccc1)N1C(=O)/C(=C\c2ccc(-c3ccccc3Cl)o2)SC1=S (configuration not stated)	FadD28 binding 11.2
CC1CC(C)CC(C)C(O)C(C#N)=CC=CCC(C2CCCC2C(=O)O)OC(=O)CC(O)C(C)C1 (configuration not stated)	PfHsp40 rescue 400.8 (no result: Rv3671c inh, Mtb bLac sens, Mtb UGM inh)
COc1cccc(NC(=O)Cn2nnc(-c3ccccc3N)n2)c1	FadD28 binding 14.7
O=C(NCCCn1cccn1)c1cc(COc2ccccc2)on1	none (no result: Rv3671c inh, PfHsp40 rescue, Mtb bLac sens, Mtb UGM inh)
CC1=C(C(=O)N2CCCCCC2)CC(CC(=O)NCc2ccco2)C(=O)N1Cc1ccccc1 (configuration not stated)	none (no result: Rv3671c inh, PfHsp40 rescue, Mtb bLac sens, Y pestis TopoI, Mtb UGM inh)
CCc1ccc(S(=O)(=O)N(C(=O)c2ccncc2)c2ccc(OC(=O)c3ccncc3)cc2)cc1	PfHsp40 rescue 234.2
CC(NC(=O)c1cn(C)c2ccc(S(=O)(=O)N3CCCC3)cc2c1=O)c1ccc2c(c1)OCCO2 (configuration not stated)	PfHsp40 rescue 42.4, Mtb bLac sens inconclusive
C/C=C(\C)C(=O)Nc1cccc(C2=NOC3(C2)C[C@@H](C(N)=O)N(C(=O)c2ccccc2C(=O)c2ccccc2)C3)c1 (some centres not stated)	PfHsp40 rescue 51
Cc1cc(C)c2c(N=NN(C)C)[nH]nc2n1	PfHsp40 rescue 68
CCC(C)c1ccc(NC(=S)NCc2ccccc2OC)cc1 (configuration not stated)	PfHsp40 rescue 84 (no result: Rv3671c inh, Mtb bLac sens, Mtb UGM inh)
Cc1ccccc1N1CCN(C2CCCN(C(=O)CSc3ccccn3)C2)CC1 (configuration not stated)	none (no result: Rv3671c inh, PfHsp40 rescue, Mtb bLac sens, Mtb UGM inh)
CC(=O)c1cccc(NC(=O)c2cccc3c(-c4cccnc4)coc23)c1	none (no result: Rv3671c inh, PfHsp40 rescue, Mtb bLac sens, Mtb UGM inh)
Fc1ccc(CCNC(=S)Nc2ccc(F)c(Cl)c2)cc1	PfHsp40 rescue 113
CCN1CCN(c2cc(N3CCN(C(=O)c4ccco4)CC3)c3c4c(onc24)-c2ccccc2C3=O)CC1	none
Cc1ccc2nc(N3CCN(C(=O)CCCC(=O)O)CC3)nc(-c3ccccc3)c2c1	none
Cc1nnc(SCC(=O)NC(=O)NC(C)(C)C)n1N	PfHsp40 rescue 52.0
O=C(CN1C(=O)NC2(CCOc3ccccc32)C1=O)c1ccc(Cl)s1 (configuration not stated)	FadD28 binding 9.6
CC1=C(C(=O)N(C(C)C)C(C)C)CC(CC(=O)NCc2cccs2)C(=O)N1CCCN1CCCC1=O (configuration not stated)	none (no result: Rv3671c inh, PfHsp40 rescue, Mtb bLac sens, Y pestis TopoI, Mtb UGM inh)
Cc1cc(OCC(=O)NC2CCN(Cc3ccccc3)CC2)c2c(C)cc(=O)oc2c1	none
COc1cc2ncc(C(=O)c3ccccc3)c(N3CCN(Cc4ccccc4)CC3)c2cc1OC	PfHsp40 rescue 53.6
O=C(CN1CCN(c2ccccc2O)CC1)Nc1ccc2c(c1)OCCCO2	none
CCCCCCN1C[C@@H](n2cc(-c3ccc(F)cc3)nn2)[C@H](O)C[C@@H]1c1ccc(Cl)cc1	none (no result: Rv3671c inh, PfHsp40 rescue, Mtb bLac sens, Mtb UGM inh)
O=C(N/N=C/c1cn(-c2ccccc2)nc1-c1cccs1)c1ccccc1F	PfHsp40 rescue 201.4
CSCCNC(=O)C1(C)CCN1C(=O)c1sccc1C (configuration not stated)	none (no result: Rv3671c inh, PfHsp40 rescue, Mtb bLac sens, Mtb UGM inh)
O=C(NCc1ccccn1)C(=O)NCC1OCCCN1S(=O)(=O)c1ccc(F)cc1 (configuration not stated)	none
CC(C)N(Cc1ccccc1)C(=S)NCCN1CCOCC1	PfHsp40 rescue 35
O=C(CCCN1C(=O)/C(=C/c2ccco2)SC1=S)Nc1ccccc1C(=O)O	FadD28 binding 45.4
Clc1cccc(CSc2nnc(-c3sccc3-n3cccc3)o2)c1	Y pestis TopoI 57.8 (no result: Mtb UGM inh)
Brc1ccccc1/C=N/Nc1ccc2ccccc2n1	none
OCCOCCn1c(C2CCCN2c2nc(-c3ccc(F)cc3)cs2)nc2cc(Cl)c(Cl)cc21 (configuration not stated)	PfHsp40 rescue 143.4
O=C1OC(C(Cl)(Cl)Cl)Nc2ccccc21 (configuration not stated)	none (no result: Rv3671c inh, PfHsp40 rescue, Mtb bLac sens, Y pestis TopoI, Mtb UGM inh)
COc1ccc(N(C(=O)c2ccncc2)S(=O)(=O)c2ccc(Cl)cc2)cc1	PfHsp40 rescue 140.9 (no result: Mtb UGM inh)
N#Cc1c(N)[nH]c2ccc(Sc3ccccc3)cc12	none (no result: Rv3671c inh, Mtb bLac sens, Mtb UGM inh)
CNC(=O)CSc1nnc(-c2ccncc2)n1Cc1ccccc1	none
CC1(C(=O)NCc2ccc3c(c2)OCO3)CCN1C(=O)C1(c2ccc(Cl)cc2)CC1 (configuration not stated)	Y pestis TopoI inconclusive (no result: Rv3671c inh, PfHsp40 rescue, Mtb bLac sens, Mtb UGM inh)
CCOC(=O)NC(=O)/C(C#N)=C\Nc1ccc(Cl)cc1Cl	none
COc1cccc(CSc2nnc(-c3ccncc3)n2N)c1	PfHsp40 rescue 45, Mtb bLac sens inconclusive (no result: FadD28 binding)
Cc1ccc(-n2c(Cl)c(Cl)nc(Cl)c2=O)cc1	PfHsp40 rescue 42
CCc1sc(C(=O)Nc2ccccc2N2CCOCC2)cc1C	PfHsp40 rescue 107
Cc1cc(OC(=O)c2ccco2)c2c3c(c(=O)oc2c1)CCC3	none
O=C(OCC(=O)N1CCN(C(=O)c2ccco2)CC1)c1ccccc1OCc1ccccc1	none
COc1cccc(/C=N/n2c(C3CCCCC3)n[nH]c2=S)c1O	FadD28 binding 15 (no result: Rv3671c inh)

Screens deposited in PubChem BioAssay by several laboratories.
